Screening data deposited in PubChem by National Center for Advancing Translational Sciences (NCATS).
Tau fluor counter: counter-screen for tau fibril formation inhibitors; tau K18 P301L Alexa594 fluorescence, heparin fibrillization; Potency, µM (top dose mostly 57.7 µM), without a hit: at the highest dose activity change, negative = decrease; actives 0.93% (n = 280,000); AID 1463; active = well fitted curve in the direction sought with a large enough effect; inconclusive = small, poorly fitted or top-dose-only effect, or another doubt; inactive = no such curve, though single readings can be large; an effect the other way counts as inactive or inconclusive; also: nearly all actives have a fitted effect of over 55% in size
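Human tau K18 P301L (15 uM unlabeled, 0.24 uM Alexa 594-labeled) in 100 mM sodium acetate pH 7 with 20 uM heparin, 6 hr at 37 C. ThT 30 uM added, 1 hr ambient; Alexa 594 FP and total fluorescence read at 555/632 nm.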
Tau fibril FP: tau fibrillization inhibition (FP). K18 P301L tau heparin fibrillization, Alexa594 FP, 6 h. Potency, µM (titrated, usually from 57.7 µM), without a hit: at the highest dose activity, negative = inhibition, usual class: inhibitors. actives 0.39% (n = 280,000). AID 1468; active = well fitted curve in the direction sought with a large enough effect; inconclusive = small, poorly fitted or top-dose-only effect, or another doubt; inactive = no such curve, though single readings can be large; an effect the other way counts as inactive or inconclusive; also: nearly all actives have a fitted effect of over 55% in size
Target sequence (P10636 561-689 P618L limits assumed): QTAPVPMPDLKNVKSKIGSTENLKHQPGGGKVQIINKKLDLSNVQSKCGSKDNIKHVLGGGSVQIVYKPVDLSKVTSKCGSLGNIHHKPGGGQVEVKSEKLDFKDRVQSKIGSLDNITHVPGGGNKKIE
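Steps: dispense K18 P301L tau (15 uM plus 0.24 uM Alexa 594 tracer, final) in pH 7 sodium acetate; add compound; add heparin (20 uM final); incubate 6 hr, 37 C; add ThT (30 uM final); after 1 hr ambient, read FP.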
HPGD inh: blocks human HPGD enzyme activity. P15428. purified HPGD, NADH fluorescence kinetic, PGE2 substrate. Potency, µM, without a hit: top-dose activity change, negative = inhibition, hits mostly inhibitors. actives 4.3% (n = 150,000)
Target sequence (P15428 whole entry, looked up): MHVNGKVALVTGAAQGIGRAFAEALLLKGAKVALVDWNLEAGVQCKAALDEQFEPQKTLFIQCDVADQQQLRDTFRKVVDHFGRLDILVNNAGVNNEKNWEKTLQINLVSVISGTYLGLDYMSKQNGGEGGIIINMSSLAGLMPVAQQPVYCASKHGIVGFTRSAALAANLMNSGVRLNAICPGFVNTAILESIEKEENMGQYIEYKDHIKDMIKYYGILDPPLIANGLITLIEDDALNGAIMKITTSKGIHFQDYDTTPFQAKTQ
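NADH formation kinetics: reaction with 30 uM PGE2 and 1 mM NAD+ (final), 20 nM enzyme, Tris-HCl pH 8 with Tween 20, after 15 min compound preincubation at room temperature. Fluorescence change, last versus first of five reads.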
ALDH1A1 block: inhibitors of human aldehyde dehydrogenase 1A1. P00352. Purified ALDH1A1, NADH fluorescence, propionaldehyde substrate. Potency, µM (titrated, usually from 75.3 µM), for the others: at the highest dose activity, negative = inhibition, most hits filed as inhibitors. actives 7.3% (n = 220,000). AID 1030;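 also: plate controls were no enzyme wells and a reference inhibitor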
KDM4E inh: blocks human JMJD2E demethylase activity | JMJD2E catalytic domain, FDH-coupled NADH fluorescence (FDH is formaldehyde dehydrogenase) | Potency, µM (doses to about 57.1 µM), inactives show at the highest dose activity change, negative = inhibition, usual class: inhibitors | actives 1.6% (n = 230,000) | AID 2147;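 also: 0% = wells with enzyme and -100% = buffer wells without enzyme; nearly all actives have a fitted effect of over 50% in size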
Tau ThT inhib: inhibitors of human tau fibril formation, thioflavin T binding; Potency, µM (series often up to 57.4 µM), for inactives: top-dose activity, negative = inhibition, usual class: inhibitors; recombinant tau K18 P301L (four-repeat tau fragment), heparin-induced fibrillization, ThT fluorescence; actives 2.1% (n = 270,000); P10636; active = well fitted curve in the direction sought with a large enough effect; inconclusive = small, poorly fitted or top-dose-only effect, or another doubt; inactive = no such curve, though single readings can be large; an effect the other way counts as inactive or inconclusive; also: nearly all actives have a fitted effect of over 55% in size
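K18 P301L tau (15 uM + 0.24 uM Alexa 594-tagged), heparin 20 uM, NaOAc pH 7, 6 h 37 C; ThT 30 uM, 1 h RT, ex 450/em 510 nm.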
* hit, by the source's call; [ ] = another dose, or the depositor's remark. This is a sample that favours compounds with a hit; in the whole collection about 9.9% have one here. Unless noted, calls follow the shape of the dose curve; as a rule, active = well fitted inhibition curve with a large enough effect (not every such curve was filed as active); inconclusive = small, poorly fitted or top-dose-only effect, or another doubt; inactive = no such curve, though single readings can be large or run the other way. Unless noted, % is scaled to controls: 0 for no effect and ±100 for the full control effect; potency is read from the fitted curve at half-maximal effect.

For O=C(COC(=O)c1sc2ccccc2c1Cl)NCC1CCCCC1 the results were Tau fluor counter -2.1%, Tau fibril FP 2.6%, ALDH1A1 block inconclusive, KDM4E inh 0.3% and Tau ThT inhib 4.0%.
For Cc1ccc(-n2c(O)c(/C=N/Nc3ccc(S(=O)(=O)N4CCOCC4)cc3[N+](=O)[O-])c3ccccc3c2=O)c(C)c1 the results were Tau fluor counter inconclusive, Tau fibril FP -8.7%, HPGD inh -11.0%, ALDH1A1 block -0.8%, KDM4E inh inconclusive and Tau ThT inhib 12.6µM*.
Screening Cc1ccc2cc(CN(Cc3nnnn3C3CCCCC3)CC3CCCO3)c(=O)[nH]c2c1 (centres undefined) returned Tau fluor counter 6.8%, Tau fibril FP 4.9%, HPGD inh -12.4%, ALDH1A1 block 8.91µM*, KDM4E inh -6.6% and Tau ThT inhib -9.4%.
Screening CC(C)(C)n1cnc(C(N)=O)c1N returned Tau fluor counter 7.1%, Tau fibril FP 0.5%, HPGD inh 0.9%, ALDH1A1 block 10µM*, KDM4E inh 3.2% and Tau ThT inhib 10.4%.
Screening Cc1nnc(SCC(=O)Nc2ccc(N(C)C)cc2)[nH]c1=O returned Tau fluor counter -21.3%, Tau fibril FP -18.5% and Tau ThT inhib inconclusive.
CN(C)S(=O)(=O)c1cccc(C(=O)N(Cc2ccc(F)cc2)Cc2ccco2)c1 was read as Tau fluor counter -5.1%, Tau fibril FP 4.0%, HPGD inh -5.7%, ALDH1A1 block 25.1µM*, KDM4E inh -2.9% and Tau ThT inhib -5.8%.
For Cc1ccc(-c2nc3cc(Cl)ccc3o2)cc1NC(=O)c1cc([N+](=O)[O-])ccc1N1CCOCC1 the results were Tau fluor counter -25.9%, Tau fibril FP 7.4% and Tau ThT inhib -17.9%.
CCc1ccc(NC(=O)C2CCCN(S(=O)(=O)c3ccc4c(c3)oc(=O)n4C)C2)cc1 (centres undefined) was read as Tau fluor counter -28.5%, Tau fibril FP inconclusive and Tau ThT inhib inconclusive.
`CCN(C(=O)COC(=O)/C=C/c1ccc(S(=O)(=O)N2CCc3ccccc32)cc1)C1CCS(=O)(=O)C1` (centres undefined) gave Tau fluor counter -2.1%, Tau fibril FP -6.7%, ALDH1A1 block 5.01µM*, KDM4E inh -0.3% and Tau ThT inhib -8.9%.
Screening [O-]/[N+](=C/c1ccc(F)cc1)c1ccccc1 returned Tau fluor counter -7.0%, Tau fibril FP -13.0%, HPGD inh -15.7%, ALDH1A1 block inconclusive, KDM4E inh -10.0% and Tau ThT inhib inconclusive.
`Cn1cccc1C(=O)N1CCC2(CCCN(Cc3ccncc3)C2)CC1` gave HPGD inh -10.4% and ALDH1A1 block inconclusive.
Cn1c(N)c(C(=O)COC(=O)Cn2cc(C(F)(F)F)ccc2=O)c(=O)n(C)c1=O was read as Tau fluor counter 7.9%, Tau fibril FP 4.7%, HPGD inh 15.8µM*, ALDH1A1 block 6.7%, KDM4E inh 4.8% and Tau ThT inhib 3.7%.
CCC(=O)OCCNc1cc(Sc2nc3ccccc3s2)c2nonc2c1[N+](=O)[O-] was read as Tau fluor counter inconclusive, Tau fibril FP -11.6%, HPGD inh 3.16µM*, ALDH1A1 block 8.91µM*, KDM4E inh 1.3% and Tau ThT inhib 7.94µM*.
`S=C1NCCc2ccccc2C1c1ccccc1` (centres undefined) gave Tau fluor counter 1.8%, Tau fibril FP 10.0%, HPGD inh 39.8µM*, ALDH1A1 block -6.6%, KDM4E inh -7.3% and Tau ThT inhib 6.5%.
For CO/N=C/C1CCN(c2ncc(C(F)(F)F)cc2Cl)C1=O (centres undefined) the results were Tau fluor counter -5.0%, Tau fibril FP -2.3%, ALDH1A1 block 31.6µM*, KDM4E inh 2.1% and Tau ThT inhib -4.9%.
Screening COc1ccc(NC(=O)C(C)n2nc(-c3ccc(C)c(C)c3)ccc2=O)cc1OC (centres undefined) returned Tau fluor counter -27.5%, Tau fibril FP 6.5% and Tau ThT inhib inconclusive.
Screening O=S(=O)(CCSc1nc2ccccc2s1)c1nc2ccccc2s1 returned Tau fluor counter inconclusive, Tau fibril FP -5.1%, HPGD inh -18.5%, ALDH1A1 block 0.1µM*, KDM4E inh -3.2% and Tau ThT inhib inconclusive.
NNC(=O)c1cccc(COc2ccc3c(c2)CCC3)c1 was read as Tau fluor counter -4.1%, Tau fibril FP 2.8%, HPGD inh 20µM*, ALDH1A1 block 5.5%, KDM4E inh 10.6% and Tau ThT inhib 5.2%.
Cc1noc(C)c1COc1ccc(C(=O)OCC(=O)N2CC3(C)CC2CC(C)(C)C3)cc1 (centres undefined) was read as Tau fluor counter -5.2%, Tau fibril FP -2.0%, HPGD inh -11.9%, ALDH1A1 block inconclusive, KDM4E inh 4.6% and Tau ThT inhib -17.4%.
`Cc1ccc(NC(=S)N/N=C/c2c(Cl)cccc2Cl)c(C)c1` gave Tau fluor counter -27.1%, Tau fibril FP -6.8%, HPGD inh -16.1%, ALDH1A1 block -5.2%, KDM4E inh 7.0% and Tau ThT inhib inconclusive.
`COc1ccc(C2=NO[C@@H]3C(=O)N(c4ccc(C)cc4C)C(=O)[C@H]23)cc1OC` gave Tau fluor counter -2.9%, Tau fibril FP 1.1%, HPGD inh -13.3%, ALDH1A1 block 22.4µM*, KDM4E inh 4.4% and Tau ThT inhib -4.8%.
`Cc1cc(SCC(=O)N/N=C/c2ccc(O)c(O)c2)c(C)cc1Br` gave Tau fluor counter 14.1µM*[quencher], Tau fibril FP 18.0%, HPGD inh 2.82µM*, ALDH1A1 block 5.0%, KDM4E inh inconclusive and Tau ThT inhib inconclusive.
`COC(=O)[C@@]1(Cc2ccccc2)[C@H]2c3cc(C(=O)N(C)C)n(Cc4ccc(S(C)(=O)=O)cc4)c3C[C@H]2CN1C(=O)c1ccccc1` gave Tau fluor counter -5.1%, Tau fibril FP 9.8%, HPGD inh -9.2%, ALDH1A1 block -9.3%, KDM4E inh -2.5% and Tau ThT inhib inconclusive.
`CN1CCN(c2nc3c(c(=O)n(C)c(=O)n3C)n2C)CC1` gave HPGD inh -7.2% and ALDH1A1 block -7.0%[13.5 µM].
